For some assays here: Potency and affinity values are given separately.
What was measured:
Parameters in all cases: scale not given: direction of the effect not stated beside the values
[1] = molecular target: Protein translocase subunit SecA (Escherichia coli (strain K12)) (UniProt P10408); assay: Assay to Identify E. coli SecA ATPase Inhibitors; type: functional; conditions: 30 µM
[2] = molecular target: T1, Ubiquitin-activating enzyme e1, putative (Leishmania donovani (strain BPK282A1)) (UniProt E9BSI1); assay: Leishmania donovani Ubiquitin Activating Enzyme (LdE1); type: functional; conditions: 30 µM
T1 sequence (whole entry): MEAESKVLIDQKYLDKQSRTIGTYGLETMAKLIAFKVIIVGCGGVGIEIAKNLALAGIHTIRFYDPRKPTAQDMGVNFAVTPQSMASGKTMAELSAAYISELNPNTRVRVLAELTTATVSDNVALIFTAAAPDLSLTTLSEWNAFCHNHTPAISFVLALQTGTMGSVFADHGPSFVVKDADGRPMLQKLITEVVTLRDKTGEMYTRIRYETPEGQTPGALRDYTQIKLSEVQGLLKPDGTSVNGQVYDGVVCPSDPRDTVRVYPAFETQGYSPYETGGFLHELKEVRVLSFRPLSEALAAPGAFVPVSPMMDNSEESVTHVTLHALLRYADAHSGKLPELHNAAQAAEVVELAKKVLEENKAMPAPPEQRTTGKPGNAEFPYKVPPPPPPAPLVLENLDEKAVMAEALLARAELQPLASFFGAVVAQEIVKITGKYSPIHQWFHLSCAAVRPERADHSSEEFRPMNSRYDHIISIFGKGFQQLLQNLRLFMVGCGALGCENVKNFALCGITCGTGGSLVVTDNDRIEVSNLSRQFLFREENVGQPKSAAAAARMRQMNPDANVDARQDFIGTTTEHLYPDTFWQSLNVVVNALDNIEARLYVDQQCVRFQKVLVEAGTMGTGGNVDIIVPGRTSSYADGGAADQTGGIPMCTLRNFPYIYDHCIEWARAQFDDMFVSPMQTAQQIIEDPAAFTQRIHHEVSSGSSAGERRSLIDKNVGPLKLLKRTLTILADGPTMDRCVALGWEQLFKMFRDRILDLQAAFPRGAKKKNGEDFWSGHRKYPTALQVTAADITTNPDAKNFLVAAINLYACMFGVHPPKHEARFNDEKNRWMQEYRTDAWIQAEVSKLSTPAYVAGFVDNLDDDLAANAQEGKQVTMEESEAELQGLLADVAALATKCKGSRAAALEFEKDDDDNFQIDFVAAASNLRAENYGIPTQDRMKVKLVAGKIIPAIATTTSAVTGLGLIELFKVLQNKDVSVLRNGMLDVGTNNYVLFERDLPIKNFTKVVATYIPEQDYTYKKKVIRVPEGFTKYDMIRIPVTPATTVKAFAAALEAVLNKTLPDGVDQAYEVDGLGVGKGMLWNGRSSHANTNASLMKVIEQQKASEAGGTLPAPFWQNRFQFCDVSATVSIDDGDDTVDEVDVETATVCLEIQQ

[3] = molecular target: AMP-activated protein kinase, AMPK (Homo sapiens) (UniProt P54646+O43741+P54619+Q9UGJ0+Q9Y478+Q13131+Q9UGI9); assay: AMP-dependent Kinase enzyme assay. An in vitro enzyme assay that detects ADP turnover that is directly proportional to AMPK activity. This uses naive AMPK that is activated during the assay with MK-8722; type: functional; conditions: 30 µM
[4] = molecular target: Sialic acid-binding Ig-like lectin 9 (Homo sapiens) (UniProt Q9Y336); assay: Hs-Siglec9 ALPHAscreen SOP 20170721; conditions: 10 µM
Trypanosoma cruzi = assay: Trypanosoma cruzi phosphomannomutase and mannose-1-phosphate guanylyltransferase assay; type: functional; conditions: 10 µM
[5] = molecular target: T2, Arginase-2, mitochondrial (Homo sapiens) (UniProt P78540); assay: in vitro enzyme assay to detect the production of urea directly proportional to the activity of Arginase II; type: functional; conditions: 33.3 µM; also: in the data most compounds retested in dose-response had high values
T2 sequence (whole entry): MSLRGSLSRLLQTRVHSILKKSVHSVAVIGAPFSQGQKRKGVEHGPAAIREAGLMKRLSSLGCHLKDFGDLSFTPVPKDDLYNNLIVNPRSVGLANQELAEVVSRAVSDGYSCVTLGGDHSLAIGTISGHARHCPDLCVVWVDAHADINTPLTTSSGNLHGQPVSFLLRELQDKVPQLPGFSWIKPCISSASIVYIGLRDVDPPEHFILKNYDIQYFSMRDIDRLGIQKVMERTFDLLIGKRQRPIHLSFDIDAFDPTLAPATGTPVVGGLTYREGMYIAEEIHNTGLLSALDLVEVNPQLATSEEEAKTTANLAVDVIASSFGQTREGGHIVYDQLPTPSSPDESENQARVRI

[6] = molecular target: T3, Proteasome subunit beta (Trypanosoma cruzi) (UniProt O96673); assay: Trypanosoma cruzi proteasome chymotrypsin-like activity (TcProtChymo) assay.; also: in the data most compounds retested in dose-response had high values; type: functional; conditions: 9.37 µM
T3 sequence (whole entry): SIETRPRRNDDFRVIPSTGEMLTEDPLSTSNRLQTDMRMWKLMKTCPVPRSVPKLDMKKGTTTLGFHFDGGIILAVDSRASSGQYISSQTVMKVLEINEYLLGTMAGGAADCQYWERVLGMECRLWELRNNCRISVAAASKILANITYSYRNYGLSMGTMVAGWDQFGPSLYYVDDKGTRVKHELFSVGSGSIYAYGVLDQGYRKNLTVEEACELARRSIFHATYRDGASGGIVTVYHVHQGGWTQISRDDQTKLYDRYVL

Homo sapiens = species: Homo sapiens; assay: To identify inhibition of the IFN signalling (Jak-Stat) pathway via expression of an eGFP reporter gene under the control of an IFN-stimulated response element (ISRE) containing MxA promoter.; type: functional; conditions: 30 µM
[7] = molecular target: T4, Tyrosyl-tRNA synthetase, putative (Trypanosoma cruzi (strain CL Brener)) (UniProt Q4DSP6); assay: Trypanosoma cruzi tyrosyl tRNA synthetase (TcYRS) _High Tyrosine SOP; type: functional; conditions: 30 µM; also: in the data most compounds retested in dose-response had high values
T4 sequence (whole entry): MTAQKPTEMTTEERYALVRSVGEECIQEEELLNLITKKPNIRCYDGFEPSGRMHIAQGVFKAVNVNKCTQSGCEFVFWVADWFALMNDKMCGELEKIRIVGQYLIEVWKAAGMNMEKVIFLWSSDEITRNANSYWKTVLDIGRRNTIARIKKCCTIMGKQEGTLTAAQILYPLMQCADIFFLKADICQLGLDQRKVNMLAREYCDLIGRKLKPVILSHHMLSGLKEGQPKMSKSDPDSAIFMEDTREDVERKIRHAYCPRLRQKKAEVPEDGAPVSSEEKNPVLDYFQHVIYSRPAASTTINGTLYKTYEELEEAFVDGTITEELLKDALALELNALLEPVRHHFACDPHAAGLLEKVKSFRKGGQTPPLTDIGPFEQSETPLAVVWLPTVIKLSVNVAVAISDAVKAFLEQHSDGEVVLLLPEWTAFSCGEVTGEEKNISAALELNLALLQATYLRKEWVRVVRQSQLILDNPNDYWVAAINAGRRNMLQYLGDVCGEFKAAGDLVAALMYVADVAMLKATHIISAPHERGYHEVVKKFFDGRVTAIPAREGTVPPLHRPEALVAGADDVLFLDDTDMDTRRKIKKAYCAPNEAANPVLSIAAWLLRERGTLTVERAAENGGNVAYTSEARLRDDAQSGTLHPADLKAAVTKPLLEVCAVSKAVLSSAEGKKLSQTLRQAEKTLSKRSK

[8] = molecular target: T4, Tyrosyl-tRNA synthetase, putative (Trypanosoma cruzi (strain CL Brener)); assay: Trypanosoma cruzi tyrosyl tRNA synthetase (TcYRS) SOP; type: functional; conditions: 30 µM
[9] = molecular target: Chromo domain-containing protein 1 (Saccharomyces cerevisiae (strain ATCC 204508 / S288c) (Baker's yeast)) (UniProt P32657); assay: ScCHD-1 Enzyme Inhibition Assay; type: functional; conditions: 30 µM; also: in the data most compounds retested in dose-response had high values
Chain of Chromo domain-containing protein 1 (Saccharomyces cerevisiae (strain ATCC 204508 / S288c) (Baker's yeast)) (P32657 whole entry, the tested form may be a part): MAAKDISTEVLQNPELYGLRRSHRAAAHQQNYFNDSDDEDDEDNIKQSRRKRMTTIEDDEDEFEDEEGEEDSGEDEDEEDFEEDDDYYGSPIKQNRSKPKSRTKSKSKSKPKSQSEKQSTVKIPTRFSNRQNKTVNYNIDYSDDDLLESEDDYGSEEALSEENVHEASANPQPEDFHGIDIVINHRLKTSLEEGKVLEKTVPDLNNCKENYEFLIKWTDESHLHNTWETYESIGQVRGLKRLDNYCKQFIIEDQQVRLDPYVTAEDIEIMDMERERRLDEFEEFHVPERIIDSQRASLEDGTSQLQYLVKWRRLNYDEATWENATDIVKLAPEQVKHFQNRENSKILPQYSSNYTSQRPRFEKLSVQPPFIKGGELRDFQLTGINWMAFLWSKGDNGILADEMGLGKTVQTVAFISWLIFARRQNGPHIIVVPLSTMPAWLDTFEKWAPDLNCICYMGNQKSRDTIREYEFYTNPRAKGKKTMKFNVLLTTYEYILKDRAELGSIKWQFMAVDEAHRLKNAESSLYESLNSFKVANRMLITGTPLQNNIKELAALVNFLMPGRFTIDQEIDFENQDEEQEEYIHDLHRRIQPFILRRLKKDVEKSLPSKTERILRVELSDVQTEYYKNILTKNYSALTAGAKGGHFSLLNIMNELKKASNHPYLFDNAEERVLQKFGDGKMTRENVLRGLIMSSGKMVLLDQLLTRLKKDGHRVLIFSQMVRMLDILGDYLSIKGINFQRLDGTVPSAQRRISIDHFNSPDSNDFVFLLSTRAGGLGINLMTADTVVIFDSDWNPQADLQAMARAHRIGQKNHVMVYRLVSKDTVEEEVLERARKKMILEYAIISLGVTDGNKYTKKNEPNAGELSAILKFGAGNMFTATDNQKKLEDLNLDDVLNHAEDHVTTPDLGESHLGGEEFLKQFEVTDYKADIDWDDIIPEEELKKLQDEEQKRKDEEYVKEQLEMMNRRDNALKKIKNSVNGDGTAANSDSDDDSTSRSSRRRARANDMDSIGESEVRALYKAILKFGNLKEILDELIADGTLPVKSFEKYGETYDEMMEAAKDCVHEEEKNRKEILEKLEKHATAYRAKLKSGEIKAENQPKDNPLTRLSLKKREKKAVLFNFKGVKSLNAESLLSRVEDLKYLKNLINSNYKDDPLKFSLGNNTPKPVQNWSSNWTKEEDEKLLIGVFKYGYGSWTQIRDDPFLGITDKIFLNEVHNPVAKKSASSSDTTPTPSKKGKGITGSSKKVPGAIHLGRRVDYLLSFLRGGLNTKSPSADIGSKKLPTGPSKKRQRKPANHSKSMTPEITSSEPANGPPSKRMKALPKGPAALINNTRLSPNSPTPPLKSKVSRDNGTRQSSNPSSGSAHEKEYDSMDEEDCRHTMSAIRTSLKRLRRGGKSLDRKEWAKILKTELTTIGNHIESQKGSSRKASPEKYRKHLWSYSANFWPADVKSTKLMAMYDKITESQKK

Chain of Protein translocase subunit SecA (Escherichia coli (strain K12)) (P10408 whole entry): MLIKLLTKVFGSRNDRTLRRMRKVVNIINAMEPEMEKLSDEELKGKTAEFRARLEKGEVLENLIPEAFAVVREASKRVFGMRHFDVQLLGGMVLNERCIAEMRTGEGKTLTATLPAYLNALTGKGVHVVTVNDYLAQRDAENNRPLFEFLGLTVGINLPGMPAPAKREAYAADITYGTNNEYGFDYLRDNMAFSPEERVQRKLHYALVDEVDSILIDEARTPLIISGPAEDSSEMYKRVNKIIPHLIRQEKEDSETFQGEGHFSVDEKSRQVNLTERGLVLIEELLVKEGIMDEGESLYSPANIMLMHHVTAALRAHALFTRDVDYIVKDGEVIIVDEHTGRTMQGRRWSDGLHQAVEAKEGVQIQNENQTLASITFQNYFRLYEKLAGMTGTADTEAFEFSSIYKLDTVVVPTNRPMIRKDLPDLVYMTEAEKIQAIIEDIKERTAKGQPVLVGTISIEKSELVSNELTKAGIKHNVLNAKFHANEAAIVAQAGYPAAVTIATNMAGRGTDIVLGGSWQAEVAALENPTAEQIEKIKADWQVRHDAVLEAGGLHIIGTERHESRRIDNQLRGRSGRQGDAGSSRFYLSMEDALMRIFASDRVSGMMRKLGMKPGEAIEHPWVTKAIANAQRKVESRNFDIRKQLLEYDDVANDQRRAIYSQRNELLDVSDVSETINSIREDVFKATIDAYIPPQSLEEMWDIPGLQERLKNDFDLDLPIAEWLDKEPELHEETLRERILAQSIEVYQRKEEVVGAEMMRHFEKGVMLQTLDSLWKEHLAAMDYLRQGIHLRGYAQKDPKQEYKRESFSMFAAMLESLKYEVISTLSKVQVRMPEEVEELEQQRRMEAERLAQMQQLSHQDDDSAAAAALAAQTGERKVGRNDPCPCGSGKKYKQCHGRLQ
Chain of Sialic acid-binding Ig-like lectin 9 (Homo sapiens) (Q9Y336 whole entry): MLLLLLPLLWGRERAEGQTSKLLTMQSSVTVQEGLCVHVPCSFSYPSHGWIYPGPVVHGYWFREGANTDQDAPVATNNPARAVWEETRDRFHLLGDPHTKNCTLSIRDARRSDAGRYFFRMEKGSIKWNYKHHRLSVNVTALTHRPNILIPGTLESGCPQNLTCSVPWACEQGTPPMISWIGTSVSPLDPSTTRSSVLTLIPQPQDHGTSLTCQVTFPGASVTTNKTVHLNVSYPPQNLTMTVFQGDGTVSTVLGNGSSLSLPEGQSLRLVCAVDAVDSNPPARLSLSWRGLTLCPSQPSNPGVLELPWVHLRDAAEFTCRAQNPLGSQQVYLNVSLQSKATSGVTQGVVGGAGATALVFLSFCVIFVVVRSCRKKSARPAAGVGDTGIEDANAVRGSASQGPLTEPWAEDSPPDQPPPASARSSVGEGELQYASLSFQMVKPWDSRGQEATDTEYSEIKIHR

Structure (SMILES) | Percent Effect [1] [%] | Percent Effect [2] [%] | Percent Effect [3] [%] | Percent Effect [4] [%] | Percent Effect (Trypanosoma cruzi) [%] | Percent Effect [5] [%] | Percent Effect [6] [%] | Percent Effect (Homo sapiens) [%] | Percent Effect [7] [%] | Percent Effect [8] [%] | Percent Effect [9] [%]
CC(NC(=O)NCCNc1cnccn1)c1cccs1 (configuration not stated) | -1.5 | 23.4 | 1.73 | 3.58 | 2.81 | 2.49 | 3.21 | -20.8 | 8.74 | 24.4 | -11.5
O=C(CCC1CC1)N1C[C@@H](CN2CCCC2)[C@@H](CO)C1 | -2.75 | 0 | 2.73 | 1.73 | -2.46 | -8.28 | 3.49 | 4.43 | 2.15 | 6.17 | -2.02
Cc1cnn(CC2CCCN2Cc2nccn2C)c1 (configuration not stated) | -3.05 | -16.5 | -3.78 | -0.409 | 3.59 | 1.5 | 3.94 | 4.67 | 4.17 | 5.06 | -13.2
CCCNC(=O)CNC(=O)CCc1ccccc1Br | 0.865 | 6.94 | -6.34 | -5.04 | 1.85 | 13.7 | 18.1 | -8.19 | 2.1 | 7.69 | -2.27
CC(C)N(CC(N)=O)Cc1csc(COc2ccc(F)cc2)n1 | -3.17 | 25.3 | -6.77 | 1.71 | 7.65 | -4.18 | 8.76 | 63.8 | 5.42 | 24.1 | -4.66
Cc1cnn(CCC(=O)N2C[C@H]3CC[C@@H]2CN(CC(=O)N(C)C)C3)c1 | 0.243 | 13.5 | -6.36 | 7.46 | 7.34 | 1.91 | 17.6 | 5.29 | 5.82 | 17.1 | -2.52
Cc1cc2c(cc1C)C(NCc1nnc3n1CCCCC3)CCCO2 (configuration not stated) | 0.0306 | 2.7 | -8.53 | 10.2 | 6.94 | 17.1 | 0.944 | -23.2 | 2.15 | 6.17 | -5.02
Cn1cc(CN2CC3(CCN(C(=O)c4ccoc4)C3)C2)cn1 | -1.29 | -2.74 | 4.12 | -0.00343 | -3.77 | -1.6 | 10.2 | 15.8 | -1.04 | -1.24 | -6.08
Cc1ncsc1C(=O)NCCn1nc(C2CCNC2)c2cccnc21 (configuration not stated) | -1.57 | -2.67 | 5.57 | 1.22 | 2.17 | 0.699 | 3.26 | -2.08 | 0 | 6.41 | 1.51
CCCS(=O)(=O)N1CCOCC2(CCN(c3ccccn3)C2)C1 (configuration not stated) | -1.74 | 1.33 | -1.28 | 4.69 | -6.88 | 1.58 | 3.88 | 3.94 | -3.17 | 5.13 | -4.27
CN(C)CCOCC1CN(C(=O)[C@H]2CCCO2)Cc2ccnn2C1 (some centres not stated) | -0.666 | 0 | -0.823 | 5.06 | -1.35 | -46.1 | 2.91 | -2.46 | 1.04 | -55 | 3.03
CS(=O)(=O)NC[C@]12COC[C@H]1CN(CC1CCCC1)C2 | -4.19 | 5.41 | 8.19 | -4.23 | -4.79 | 1.59 | 20.1 | 0.262 | 2.16 | 7.69 | 0.895
O=S(=O)(Cc1ccccc1F)NCCN1CCOCC1 | -4.08 | 8 | -0.989 | -5.08 | -3.02 | -1.04 | 12.6 | -12.7 | -1.64 | 6.17 | -1.76
Cc1cc(C)n(CC2CN(CCOc3cccc(C#N)c3)CCO2)n1 (configuration not stated) | -6.03 | 13.2 | -3.15 | -7.82 | -1.21 | -0.719 | 1.44 | 6.94 | 7.39 | -6.17 | -0.144
COc1ccccc1[C@@H]1CN(Cc2cc(C(C)(C)C)[nH]n2)C[C@H]1C(=O)O | -3.72 | 18.1 | -4.78 | 2.73 | 4.18 | 5.3 | 20.2 | 0.766 | 5.26 | 10.3 | -3.34
CN(CCn1cccn1)S(=O)(=O)N1CCCC1c1ccco1 (configuration not stated) | 1.7 | -5.41 | -2.17 | -0.333 | -5.48 | 9.43 | -3.05 | 13.8 | -0.99 | -6.1 | 3.02
NC(=O)COc1cccc(C(=O)N2CCCC(n3ccnc3)C2)c1 (configuration not stated) | -0.383 | 0 | -5.3 | 11.8 | 6.41 | 0.554 | -4.67 | -2.06 | 1.98 | 11 | 2.43
CN(Cc1ccco1)C[C@H]1OC[C@@H]2CCN(Cc3cccs3)C[C@@H]21 | 1.17 | -2.67 | 4.12 | 7.42 | -3.28 | -50.7 | -3.59 | -15.4 | -1.04 | -37.5 | -2.22
O=C(NCC1CC1)[C@H]1C[C@@H]2CCN(Cc3nccs3)C[C@@H]2O1 | -2.59 | 8.11 | 5.76 | -2.2 | 4.4 | -2.23 | 20.7 | 17.8 | 8.65 | 15.4 | 2.01
CNS(=O)(=O)c1cccc(C(C)NCc2ccccc2)c1 (configuration not stated) | -0.281 | -2.7 | 1.68 | -2.19 | -5.08 | 1.67 | 3.63 | -5.59 | 2.97 | 1.22 | -1.16
Cc1nc(CNCc2c(C)nn(C)c2N2CCOCC2)cs1 | -2.88 | 7.89 | -0.222 | 9.92 | 3.95 | 2.68 | 5.68 | -6.91 | 4.41 | -4.88 | -3.53
Cc1cccc(C(=O)NCc2ccc(S(N)(=O)=O)cc2)n1 | -5.17 | 20.8 | 1.31 | -0.564 | -0.187 | 2.85 | 4.39 | 8.2 | 9.71 | 24.4 | -6.84
